Bioassay records from PubChem.
An excerpt weighted towards active compounds, which were near 1.1% of everything screened.
HTR5A inv ctr: HTR5A inverse agonism, opioid heterodimer counter-screen; P47898; HTR5A cell line, luminescence; inhibition, % at 9.3 µM; 340,000 tested, 0.083% active; AID 504634; in the data active = inhibition mostly above about 23%, no sharp cut-off; inactive = mostly below about 18%;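 note: 0% = cells with DMSO and 100% = no-cell wells with DMSO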
HTR5A ag ctr: HTR5A agonism, opioid heterodimer counter-screen; P47898; HTR5A agonist assay, luminescence, cell-based; activation, % at 9.3 µM; 340,000 tested, 0.61% active; in the data active = activation mostly above about 9.5%, no sharp cut-off; inactive = mostly below about 7.6%;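 note: 0% = cells with vehicle only and 100% = reference agonist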
MOR-DOR inv ag: mu-delta opioid heterodimer inverse agonism | cell-based MOR-DOR heterodimer luminescence | inhibition, % at 9.3 µM | 340,000 tested, 0.21% active | AID 504357; in the data active = inhibition above about 22%, passing the limit was not always enough;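 note: 0% = cells with DMSO and 100% = wells without cells with DMSO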
Target sequence (P35372 whole entry, looked up): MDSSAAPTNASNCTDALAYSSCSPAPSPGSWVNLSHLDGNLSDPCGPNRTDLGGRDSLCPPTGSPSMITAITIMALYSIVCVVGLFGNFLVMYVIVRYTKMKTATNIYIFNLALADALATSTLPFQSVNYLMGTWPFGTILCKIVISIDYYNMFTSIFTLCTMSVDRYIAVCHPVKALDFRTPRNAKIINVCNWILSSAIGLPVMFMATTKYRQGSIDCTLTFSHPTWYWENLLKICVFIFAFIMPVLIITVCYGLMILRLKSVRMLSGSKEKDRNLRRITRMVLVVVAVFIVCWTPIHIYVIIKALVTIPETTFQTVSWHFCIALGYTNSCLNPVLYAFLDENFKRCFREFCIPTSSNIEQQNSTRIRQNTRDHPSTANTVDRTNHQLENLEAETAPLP
Target sequence (P41143 whole entry, looked up): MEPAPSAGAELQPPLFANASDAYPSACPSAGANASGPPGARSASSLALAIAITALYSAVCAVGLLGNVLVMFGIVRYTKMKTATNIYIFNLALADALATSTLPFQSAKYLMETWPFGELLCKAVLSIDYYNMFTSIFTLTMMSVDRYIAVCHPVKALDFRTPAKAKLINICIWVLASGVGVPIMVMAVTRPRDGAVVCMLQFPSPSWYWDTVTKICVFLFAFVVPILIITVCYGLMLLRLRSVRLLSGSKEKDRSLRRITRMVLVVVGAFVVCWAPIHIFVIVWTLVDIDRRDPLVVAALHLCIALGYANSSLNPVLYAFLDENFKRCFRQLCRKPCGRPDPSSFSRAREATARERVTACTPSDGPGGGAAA
MOR-DOR ag: agonists of human mu-delta opioid receptor heterodimerization | P35372+P41143 | cells, OPRM1-OPRD1 heterodimerization, luminescence | activation, % at 9.3 µM | 340,000 tested, 0.3% active | AID 504326; in the data active = activation above about 18%;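 note: 0% = vehicle-treated cells and 100% = reference agonist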
* = called active by the depositor.

`CC1(C)Oc2ccc3ccc(=O)oc3c2/C(=C/O)C1=O` gave HTR5A inv ctr -11, HTR5A ag ctr 14*, MOR-DOR inv ag 5 and MOR-DOR ag -1.
`COc1cccc(CCNC(=O)CCc2nnc(-c3cc(C)oc3C)o2)c1` gave HTR5A inv ctr -7, HTR5A ag ctr 2, MOR-DOR inv ag 12 and MOR-DOR ag -2.
CCOC(=O)N1CCC(NC(=O)CSCc2nc(-c3ccc(OC)cc3)oc2C)CC1 was read as HTR5A inv ctr -16, HTR5A ag ctr 11*, MOR-DOR inv ag 15 and MOR-DOR ag -3.
Screening C=CCN1C=C2C(=O)C(C)(OC(=O)C3CCCC3)C(=O)C(c3ccccc3)=C2C=C1CCCC(=O)OC (stereo unspecified) returned HTR5A inv ctr 22, HTR5A ag ctr 12*, MOR-DOR inv ag -32 and MOR-DOR ag 6.
For CCCCc1c(C)nn(-c2nnc3c4ccccc4n(C)c3n2)c1C the results were HTR5A inv ctr -42, HTR5A ag ctr 12*, MOR-DOR inv ag -45 and MOR-DOR ag 8.
For CCN(CC(=O)NCc1ccc(F)cc1)C(=O)c1ccc(C)o1 the results were HTR5A inv ctr -1, HTR5A ag ctr -5, MOR-DOR inv ag -5 and MOR-DOR ag 1.
CC(=O)COc1c(-c2ccco2)oc2ccccc2c1=O was read as HTR5A inv ctr 4, HTR5A ag ctr -1, MOR-DOR inv ag 12 and MOR-DOR ag -2.
For CC(=O)Nc1nc2n(n1)C(c1ccccc1)C=C(c1ccccc1)N2 (stereo unspecified) the results were HTR5A inv ctr 32*, HTR5A ag ctr -12, MOR-DOR inv ag 17 and MOR-DOR ag -3.
`CCOc1ccc(C(=O)N2CCN(Cc3ccccc3)CC2)cc1` gave HTR5A inv ctr 14, HTR5A ag ctr -4, MOR-DOR inv ag 3 and MOR-DOR ag -1.
`CC(c1ccccc1)C1CC(=O)N(c2ccc([N+](=O)[O-])cc2)C1=O` (stereo unspecified) gave HTR5A inv ctr 10, HTR5A ag ctr -3, MOR-DOR inv ag 12 and MOR-DOR ag -2.
C=CCNC(=S)N1CCN(S(=O)(=O)c2ccc(C)cc2)CC1 was read as HTR5A inv ctr -11, HTR5A ag ctr 12*, MOR-DOR inv ag 4 and MOR-DOR ag -1.
COc1cccc(NC(=O)CSc2nnc(-c3cccs3)n2C)c1 was read as HTR5A inv ctr -37, HTR5A ag ctr 10*, MOR-DOR inv ag 17 and MOR-DOR ag -3.
`COc1ccccc1NC(=S)NC(=O)c1ccc(Cn2cc(Br)cn2)cc1` gave HTR5A inv ctr -4, HTR5A ag ctr 13*, MOR-DOR inv ag -77 and MOR-DOR ag 11.
For Cc1c(NCc2nc3ccccc3[nH]2)c(=O)n(-c2ccccc2)n1C the results were HTR5A inv ctr -21, HTR5A ag ctr 12*, MOR-DOR inv ag 8 and MOR-DOR ag -1.
Screening COc1ccc(OC)c(NC(=S)N(CCc2c(C)[nH]c3ccccc23)Cc2cccs2)c1 returned HTR5A inv ctr -19, HTR5A ag ctr 7, MOR-DOR inv ag -14 and MOR-DOR ag 3.
For NC(=O)/C=C/C(=O)Nc1ccc(Cl)cc1 the results were HTR5A inv ctr -2, HTR5A ag ctr 1, MOR-DOR inv ag 13 and MOR-DOR ag -3.
CCN(CC)CCn1c(O)c(N=O)c2ccccc21 was read as HTR5A inv ctr -8, HTR5A ag ctr 1, MOR-DOR inv ag 1 and MOR-DOR ag 0.
O=C(CCCCCn1c(=S)[nH]c2ccc(N3CCOCC3)cc2c1=O)NCc1ccccc1Cl was read as HTR5A inv ctr -12, HTR5A ag ctr 0, MOR-DOR inv ag -35 and MOR-DOR ag 7.
For O=C(CCCCCn1c(=S)[nH]c2ccc(N3CCOCC3)cc2c1=O)NCc1ccc2c(c1)OCO2 the results were HTR5A inv ctr -31, HTR5A ag ctr 12*, MOR-DOR inv ag 9 and MOR-DOR ag -2.
CCOC(=O)c1cnn(-c2ccccc2)c1NC(=O)CN1CCOCC1 was read as HTR5A inv ctr -15, HTR5A ag ctr 13*, MOR-DOR inv ag -5 and MOR-DOR ag 1.
Cc1ccc(NC(=S)NCCO)c(C)c1 was read as HTR5A inv ctr 14, HTR5A ag ctr 12*, MOR-DOR inv ag 10 and MOR-DOR ag -2.
For CCCCC(=O)Nc1sc2c(c1C(=O)OCC)CCC(C=O)=C2Cl the results were HTR5A inv ctr 4, HTR5A ag ctr 12*, MOR-DOR inv ag -5 and MOR-DOR ag 1.
`COC(=O)CN(C)C(=O)CC1C(=O)NCCN1CC(C)(C)C` (stereo unspecified) gave HTR5A inv ctr -14, HTR5A ag ctr 13*, MOR-DOR inv ag -10 and MOR-DOR ag 1.
`COc1ccc(Nc2nc(S(=O)(=O)c3ccc(C)cc3)c(Cl)s2)cc1` gave HTR5A inv ctr -35, HTR5A ag ctr 13*, MOR-DOR inv ag -66 and MOR-DOR ag 9.
For COc1ccccc1C(CNC(=O)c1cccc(S(=O)(=O)N2c3ccccc3CC2C)c1)N(C)C (stereo unspecified) the results were HTR5A inv ctr 9, HTR5A ag ctr 2, MOR-DOR inv ag -14 and MOR-DOR ag 4.
For COc1ccccc1C(CC(=O)Nc1ccc(Cl)cc1)c1ccc(OC(C)C)cc1 (stereo unspecified) the results were HTR5A inv ctr -6, HTR5A ag ctr 3, MOR-DOR inv ag -9 and MOR-DOR ag 1.
Screening Cc1ccc(N=c2c([N+](=O)[O-])nn(-c3ccccc3)n2O)c(C)c1 returned HTR5A inv ctr -15, HTR5A ag ctr 11*, MOR-DOR inv ag -37 and MOR-DOR ag 7.
CCOc1ccc(NC(=O)C2CCC(CNc3c(N4CCCCC4)c(=O)c3=O)CC2)cc1 (stereo unspecified) was read as HTR5A inv ctr -3, HTR5A ag ctr 1, MOR-DOR inv ag 12 and MOR-DOR ag -2.
For CC(=O)c1ccc(NC(=O)CNCC(c2ccccc2)N(C)C)cc1 (stereo unspecified) the results were HTR5A inv ctr -6, HTR5A ag ctr -3, MOR-DOR inv ag -5 and MOR-DOR ag 1.
Screening CC(C)n1cnc2c(Nc3cccc(Cl)c3)nc(NCCCO)nc21 returned HTR5A inv ctr 6, HTR5A ag ctr -2, MOR-DOR inv ag 4 and MOR-DOR ag -1.
Screening COc1ccc(CN2C(=O)C(CC(C)C)Nc3ncnc(N4CCN(c5ccccc5)CC4)c32)cc1 (stereo unspecified) returned HTR5A inv ctr -16, HTR5A ag ctr 0, MOR-DOR inv ag 14 and MOR-DOR ag -2.
Screening CC1(C(=O)NC(=S)NNC(=O)c2ccncc2)CCCCC1 returned HTR5A inv ctr 32*, HTR5A ag ctr -9, MOR-DOR inv ag 36* and MOR-DOR ag -6.
For O=C(c1ccc(Cl)c(S(=O)(=O)N2CCOCC2)c1)N1CCN(c2ccccn2)CC1 the results were HTR5A inv ctr -8, HTR5A ag ctr -1, MOR-DOR inv ag 14 and MOR-DOR ag -4.
For O=C(CN1C(=O)/C(=C/c2ccc(Cl)cc2)SC1=S)NC1C=CS(=O)(=O)C1 (stereo unspecified) the results were HTR5A inv ctr -12, HTR5A ag ctr -4, MOR-DOR inv ag 11 and MOR-DOR ag -2.
For CCOc1ccccc1N1CCN(S(=O)(=O)c2ccc(F)c(F)c2)CC1 the results were HTR5A inv ctr -7, HTR5A ag ctr -1, MOR-DOR inv ag 1 and MOR-DOR ag 0.
